Most compounds without a hit are left out; they make up all but 0.52% or so of the library.
Epigenetic derep: Quantitative High-Throughput Screen for Regulators of Epigenetic Control; Potency, µM (series often up to 53.9 µM), for inactives: at the top dose GFP activation, usual class: activators; actives 0.2% (n = 280,000); AID 1865, 2009; murine LDR cells, GFP reporter derepression, 30 h; also: % of control where 0% means no effect; nearly all actives have a fitted effect of over 60% in size
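GFP-positive cell count by laser-scanning cytometry (objects 20–120 um) after 30 h, 37 C compound exposure of murine LDR cells; reporter is CMV-GFP integrated at a silenced locus, inducible by HDAC or DNMT inhibitors.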
Vif-APOBEC3F blk: qHTS for Inhibitors of Vif-A3F Interactions: qHTS. HeLa A3F-eYFP + Vif (tagged APOBEC3F with the HIV-1 protein that degrades it), YFP fluorescence increase. Potency, µM (titrated, usually from 46.1 µM), without a hit: at the top dose activity, negative = active. actives 0.2% (n = 390,000). AID 602313, 2012; also: % of control where 0% means no effect; nearly all actives have a fitted effect of over 65% in size
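HeLa cells stably expressing Vif plus C-terminally eYFP-tagged A3F were seeded, incubated overnight at 37 deg C, dosed with compound, incubated overnight again at 37 deg C. Yellow fluorescence (Ex 488/Em 500-530) reported blocked Vif-mediated A3F-eYFP degradation.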
Vif-APOBEC3G blk: qHTS for Inhibitors of Vif-A3G Interactions: qHTS; DNA dC->dU-editing enzyme APOBEC-3G (Homo sapiens), Q9HC16; HeLa A3G-eYFP + Vif (tagged APOBEC3G with the HIV-1 protein that degrades it), YFP fluorescence, overnight; Potency, µM (highest dose often 46.1 µM), for inactives: at the highest dose activity, negative = active, actives largely listed as inhibitors; actives 0.076% (n = 410,000); AID 602310, 2012; also: % is scaled to controls: 0 for no effect and ±100 for the full control effect; nearly all actives have a fitted effect of over 60% in size
Target sequence (Q9HC16 whole entry, looked up): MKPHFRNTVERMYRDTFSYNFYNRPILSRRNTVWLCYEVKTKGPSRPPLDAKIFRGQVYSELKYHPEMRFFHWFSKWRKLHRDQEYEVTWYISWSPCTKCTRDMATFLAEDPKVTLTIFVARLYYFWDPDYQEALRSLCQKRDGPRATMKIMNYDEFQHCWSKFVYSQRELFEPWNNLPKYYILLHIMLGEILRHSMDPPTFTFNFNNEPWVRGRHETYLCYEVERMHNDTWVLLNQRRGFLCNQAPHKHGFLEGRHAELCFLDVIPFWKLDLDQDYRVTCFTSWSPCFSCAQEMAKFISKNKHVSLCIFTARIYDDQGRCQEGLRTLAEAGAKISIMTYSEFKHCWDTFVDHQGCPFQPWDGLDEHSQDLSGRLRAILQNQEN
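HeLa cells stably expressing Vif and C-terminally eYFP-tagged A3G, seeded overnight at 37 deg C, then exposed to compound by pintool overnight at 37 deg C. Rise in yellow fluorescence (Ex 488/Em 500-530, Acumen) marks blocked Vif-driven A3G degradation.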
PINK1 expr mod: A Quantitative High throughput Screen to Identify Chemical Modulators of PINK1 Expression; PINK1 immunofluorescence, high-content cytometry, 24 h; Potency, µM (series often up to 76.6 µM), for inactives: top-dose activation (PINK1 increase), actives largely listed as activators; actives 0.2% (n = 410,000); active = well fitted activation curve with a large enough effect; inconclusive = small, poorly fitted or top-dose-only effect; cell line not stated here; also: % of control where 0% means no effect; nearly all actives have a fitted effect of over 65% in size
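Stable cell line treated 24 h with compounds at 5 concentrations (CCCP controls), then fixed and immunostained for PINK1 plus nuclear and cell stains; PINK1 immunofluorescence quantified by laser-scanning microplate cytometry.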
Numbers without * were called inactive; ? = inconclusive; nt = no result shown; [ ] = another dose, or the depositor's remark. Unless noted, calls follow the shape of the dose curve; as a rule, active = well fitted curve in the direction sought with a large enough effect; inconclusive = small, poorly fitted or top-dose-only effect, or another doubt; inactive = no such curve, though single readings can be large; an effect the other way counts as inactive or inconclusive. Potency is read from the fitted curve at half-maximal effect.

SMILES	Epigenetic derep	Vif-APOBEC3F blk	Vif-APOBEC3G blk	PINK1 expr mod
CCOC(=O)c1c(-c2ccc(OC)cc2)csc1/N=C/N(C)C	-0.9%	-8.7%	-19.5%	-2.3%
Cc1ccc(C(=O)NN2C(=O)/C(=C/c3cn(C)c4ccccc34)SC2=S)cc1	5.8%	?	-12.0%	-1.4%
CCOC(=O)c1cc2n(c1/N=C/N(C)C)-c1ccccc1C2=O	0.0%	22.4µM*	?	2.8%[38.3 µM]
Cc1nc(N2CCc3ccccc3C2)[nH]c(=O)c1CCC(C)C	-0.2%	-17.6%	0.3%	11.2µM*
O=C(Nc1ccncc1)c1ccc2c(c1)C(=O)N(C1CCCCC1)C2=O	-1.1%	3.3%	4.5%	0.1%
Cc1cnc(C)c(-c2cccc3c2OC(CNC(=O)C2(c4ccc(Cl)cc4)CC2)C3)n1 (stereo unspecified)	nt	nt	nt	-0.4%
O=c1c[n+]([O-])c2ccccc2n1OCc1c(F)cccc1F	12.6µM*	-0.6%	?	0.4%
Cc1oc(-c2ccccc2NS(C)(=O)=O)nc1CN(C)Cc1ccc(Cl)cc1	nt	nt	nt	-0.9%
COc1ccc2c(c1)c1nc3ccccc3nc1n2Cc1ccc(OC)c(OC)c1	?	25.1µM*	?	5.0%
COc1cc(O)ccc1CN1CCc2nnc(C(C)NC(=O)c3cc(F)ccc3F)n2CC1 (stereo unspecified)	nt	nt	nt	-0.2%
Cc1ccccc1Sc1c(C#N)c(-c2ccccc2)nn1C	-0.3%	-12.6%	-1.6%	7.08µM*
COc1ccccc1C1CN(Cc2cccc3nccnc23)Cc2ccccc2O1 (stereo unspecified)	nt	nt	nt	-0.1%
Fc1ccc(F)c(C2=NNC(=Nc3ccccc3F)SC2)c1	2.7%	-3.9%	-16.1%	35.5µM*
Cc1cc(F)ccc1S(=O)(=O)Nc1ccccc1C(=O)Nc1ccccc1-c1nc2ccccc2[nH]1	-1.1%	-3.1%	-2.6%	44.7µM*
CC[n+]1c(/C=C/N(C)c2ccccc2)oc2ccc(F)cc21	11.3%	?	3.98µM*	1.3%
CCC(C)NC(=O)CSc1nc2cc3c(cc2c(=O)n1Cc1ccc(C(=O)NCCc2ccc(OC)c(OC)c2)cc1)OCO3 (stereo unspecified)	11.2µM*	nt	-3.6%	0.1%
Cc1oc(-c2ccccc2NC(=O)c2cccnc2)nc1CNC(=O)C1CCCCCN1C (stereo unspecified)	nt	nt	nt	0.6%
O=C(Nc1ccc2c(c1)nc1n2CCN(Cc2ccccc2)C1)NC1CCCCC1	3.0%	0.8%	-8.1%	10µM*
COc1cc(C(=O)Nc2sc3c(c2C#N)CCN(C(C)=O)C3)cc(OC)c1OC	0.1%	-3.7%	?	14.0%
CS(=O)(=O)Nc1cc(C(=O)N2CCNC(=O)C2)c2c(c1)ncn2CCc1ccccc1	nt	nt	nt	1.0%
Cc1cccc(CN2CCN(C(c3ccccc3)c3ccc(Cl)cc3)CC2)c1 (stereo unspecified)	0.0%	-5.6%	-3.4%	35.5µM*
CCN1CCc2c(sc(NC(=O)c3ccc(S(=O)(=O)N(CCOC)CCOC)cc3)c2C(N)=O)C1	0.6%	1.4%	-3.9%	-4.7%
COC(=O)c1sc2nc(CSc3ccc(Br)cc3)[nH]c(=O)c2c1C	7.3%	11.2µM*	-4.1%	12.4%
COc1cc(/C=C(/C#N)c2nc3ccccc3[nH]2)ccc1Oc1ncccc1[N+](=O)[O-]	15.5%	-2.2%	?	7.94µM*
Nc1ccc(N(CCO)CCO)cc1	-5.0%	-6.1%	2.7%	2.6%
SMILES	Epigenetic derep	Vif-APOBEC3F blk	Vif-APOBEC3G blk	PINK1 expr mod
CCN(CC)c1ccc(/C=c2\sc3nnc(-c4ccccc4Cl)n3c2=O)cc1	3.6%	2.2%	1.7%	4.2%
CCC1CN(CCNC(=O)c2cc3ccccc3oc2=O)Cc2cc(OC)ccc2O1 (stereo unspecified)	nt	nt	nt	0.4%
O=C(NCCc1ccccn1)c1cnn(-c2ncc3c(n2)-c2ccccc2CC3)c1C1CC1	nt	nt	nt	-0.6%
CCOC(=O)N1CCN(C(=O)CCN2C(=O)/C(=C\c3ccc(OC)c(OC)c3)SC2=S)CC1	nt	?	?	31.6µM*
CCOc1ccc(NC(=O)/C(C#N)=C/c2ccc(N3CCCC3)c(C)c2)cc1	1.3%	2.51µM*	3.98µM*	?
CCC1C(=O)NCCN1Cc1ccc2c(c1)CN(Cc1cc(OC)c3c(c1)OCO3)CCO2 (stereo unspecified)	nt	nt	nt	-0.8%
Cc1ccc(/C=C2\SC(=S)N(CCCC(=O)Nc3cc(C)on3)C2=O)cc1	nt	1.8%	4.9%	-0.8%
COc1cccc(CN(C)C(=O)c2cnn(-c3ncc4c(n3)-c3ccccc3CCC4)c2C)c1	nt	nt	nt	0.2%
C[C@@H]1CN(Cc2ccc3c(c2)CN(Cc2nc(-c4ccccc4)cs2)CCO3)C[C@H](C)O1	nt	nt	nt	0.1%
CCN(CC)c1ccc(/C=C2\SC(=O)N(C(C)C)C2=O)o1	7.08µM*	?	?	?
COCC(=O)Nc1cc(C(=O)N2CCc3sccc3C2)c2c(c1)nc(-c1ccncc1)n2C	nt	nt	nt	0.9%
COc1cc(/C=N/NS(=O)(=O)c2ccc(C)c([N+](=O)[O-])c2)cc([N+](=O)[O-])c1O	nt	2.5%	1.5%	0.2%
COc1ccc(CN2CCCC(n3cc(C(=O)N4CCCCC4)nn3)C2)c(OC)c1OC (stereo unspecified)	nt	nt	nt	1.8%
O=C(CN1c2cccc3cccc(c23)S1(=O)=O)Nc1ccc(S(=O)(=O)N2CCOCC2)cc1	-0.8%	22.4µM*	-4.7%	2.3%
COc1ccc(NC(=O)c2cccc(S(=O)(=O)Nc3ccc(Br)cc3)c2)cn1	0.0%	-2.9%	-1.5%	14.1µM*
Cc1ccccc1N(C)S(=O)(=O)c1nnc(NC(=O)c2ccccc2F)s1	0.0%	3.2%	-5.3%	-0.2%
CN(C)c1ccc(/C=C/c2ccc3ccccc3[n+]2[O-])cc1	nt	nt	?	5.4%
N#Cc1cc2ccccc2nc1SCC(=O)Nc1ccccc1N1CCOCC1	-0.9%	25.1µM*	?	6.8%
CC[n+]1c(/C=C/Nc2ccccc2)oc2ccccc21	15.8µM*	11.2µM*	7.94µM*	3.5%[38.3 µM]
COc1ccc(NC(=S)Nc2ncccc2C)c(OC)c1	-2.2%	1.0%	11.2µM*	nt
O=C(NCC1Cc2cc(F)cc(-c3cnccn3)c2O1)c1cccc(Cl)c1 (stereo unspecified)	nt	nt	nt	-0.4%
CC(C)(C)n1ncc2c(=O)n(Cc3ccc(Cl)c(F)c3)cnc21	nt	nt	0.6%	nt
Cc1c(C(=O)N(C)Cc2nccs2)sc2ncnc(NCC3CCCO3)c12 (stereo unspecified)	nt	nt	nt	2.1%
CCC(C(=O)NCCc1cc(OC)ccc1OC)n1nc(C)c2sc3ccccc3c2c1=O (stereo unspecified)	12.6µM*	-5.5%	-9.0%	3.2%
NC(=S)N/N=C/c1ccc(-c2cccc([N+](=O)[O-])c2)o1	15.8µM*	?	-4.2%	-2.2%
O=C(NC[C@@H]1CCCN2CCCC[C@H]12)c1cnn(-c2nccc(-c3cc4ccccc4o3)n2)c1C1CC1	nt	nt	nt	0.9%
CCn1c(SCC(=O)N2CCN(c3ccccc3)CC2)nnc1-c1cc2cc(Cl)ccc2o1	-7.9%	-3.6%	1.3%	11.2µM*
